Key:
Assay in all cases: thermal shift delta Tm vs DMSO control; higher = stronger stabilization (binding)
Conditions in all cases: 12.5 µM; protein concentration 2 µM
LOC_OS02G45750-cb003 = tested on: LOC_OS02G45750-cb003
In short: (§1)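 Compounds dissolved in DMSO were added to purified rice kinase domain constructs, which had been expressed in E. coli, for differential scanning fluorimetry. Each well held 19.5 μl of 2 μM kinase in 100 mM potassium phosphate pH 7.5, 150 mM NaCl, 10% glycerol and 5 × SYPRO Orange. Fluorescence was followed from 25°C to 95°C at a rate of 0.05°C/s. Shifts in Boltzmann-fitted melting temperature are triplicate means relative to DMSO-only protein.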

LOC_OS02G54510-cb004 = tested on: LOC_OS02G54510-cb004
In short: as §1

LOC_OS03G04050-cb001 = tested on: LOC_OS03G04050-cb001
In short: as §1

LOC_OS03G12390-cb001 = tested on: LOC_OS03G12390-cb001
In short: as §1

LOC_OS03G27990-cb004 = tested on: LOC_OS03G27990-cb004
In short: as §1

LOC_OS03G50450-cb001 = tested on: LOC_OS03G50450-cb001
In short: as §1

LOC_OS03G50810-cb003 = tested on: LOC_OS03G50810-cb003
In short: as §1

LOC_OS04G35114-cb001 = tested on: LOC_OS04G35114-cb001
In short: as §1

LOC_OS04G38480-cb003 = tested on: T1, LOC_OS04G38480-cb003
T1 sequence (whole entry): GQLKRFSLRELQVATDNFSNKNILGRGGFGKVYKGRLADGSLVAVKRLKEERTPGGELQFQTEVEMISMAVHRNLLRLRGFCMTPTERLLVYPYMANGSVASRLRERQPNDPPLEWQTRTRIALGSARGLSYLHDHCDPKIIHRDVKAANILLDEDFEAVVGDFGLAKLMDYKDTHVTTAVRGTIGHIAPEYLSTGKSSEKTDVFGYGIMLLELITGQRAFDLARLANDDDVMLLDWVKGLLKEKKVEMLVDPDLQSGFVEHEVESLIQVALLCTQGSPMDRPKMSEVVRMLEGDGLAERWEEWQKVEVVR
In short: as §1

LOC_OS04G41100-cb001 = tested on: T2, LOC_OS04G41100-cb001
T2 sequence (whole entry): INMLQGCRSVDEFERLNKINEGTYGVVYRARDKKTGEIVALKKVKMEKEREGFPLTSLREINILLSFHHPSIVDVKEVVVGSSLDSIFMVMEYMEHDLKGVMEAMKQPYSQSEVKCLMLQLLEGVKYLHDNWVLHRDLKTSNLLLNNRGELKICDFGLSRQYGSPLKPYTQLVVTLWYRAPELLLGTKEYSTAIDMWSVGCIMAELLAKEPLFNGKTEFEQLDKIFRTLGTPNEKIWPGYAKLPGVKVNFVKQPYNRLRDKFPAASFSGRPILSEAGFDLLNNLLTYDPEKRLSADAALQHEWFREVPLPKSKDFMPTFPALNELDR
In short: as §1

Structure (SMILES) | thermal shift delta Tm (LOC_OS02G45750-cb003) [°C] | thermal shift delta Tm (LOC_OS02G54510-cb004) [°C] | thermal shift delta Tm (LOC_OS03G04050-cb001) [°C] | thermal shift delta Tm (LOC_OS03G12390-cb001) [°C] | thermal shift delta Tm (LOC_OS03G27990-cb004) [°C] | thermal shift delta Tm (LOC_OS03G50450-cb001) [°C] | thermal shift delta Tm (LOC_OS03G50810-cb003) [°C] | thermal shift delta Tm (LOC_OS04G35114-cb001) [°C] | thermal shift delta Tm (LOC_OS04G38480-cb003) [°C] | thermal shift delta Tm (LOC_OS04G41100-cb001) [°C]
Cn1cc(-c2ccc3ncc(Cc4ccc5ncccc5c4)n3n2)cn1 | 0.5 | 0.06 | 0.32 | -0.22 | 0.07 | 0.05 | 0.44 | 2.6 | 1.45 | 0.07
CCN(CC)CCCC(C)Nc1ccnc2cc(Cl)ccc12 (stereo unspecified) [Chloroquine Phosphate] | 0.61 | 0.18 | 0.45 | 0 | 0.19 | 0.25 | 0.19 | 0.59 | 2.48 | 0.64
Nc1ccc(-c2ccc3ncc4ccc(=O)n(-c5cccc(C(F)(F)F)c5)c4c3c2)cn1 [Torin 2] | 2.36 | -0.06 | 0.2 | 0.23 | 0.43 | 0.37 | 0.92 | 2.97 | 0.88 | 0.27
Nc1[nH]nc2nnc(-c3c(-c4ccccc4)nn4ccccc34)cc12 | 1.41 | 0.54 | 0.66 | 1.36 | 0.56 | 1.03 | 0.41 | 1.11 | 0.15 | 0.75
CCn1nc(C2CCN(C(=O)CCO)CC2)nc1-c1cnc(N)c(-c2nnc(C(C)(C)C)o2)n1 | 3.05 | 0.25 | 0.43 | 4.97 | 0.52 | 0.05 | 0.89 | 4.72 | 2.09 | 0.3
COc1cc2c(c(OC)c1OC)-c1c(cc3c(c1OC)OCO3)CC(C)C(C)C2 (stereo unspecified) [Schisandrin B (Sch B)] | -0.1 | -0.01 | 0.81 | 0.12 | 0.05 | 0.76 | 0.12 | 0.63 | 0.75 | 0.48
C=CC(=O)Nc1ccc(CN2C(=O)N(c3cc(OC)cc(OC)c3)Cc3cnc(Nc4ccc(N5CCN(C)CC5)cc4)nc32)cc1 | 1.47 | 1.08 | 0.74 | 0.1 | 0.49 | 0.33 | 0.75 | 1.29 | 2.8 | 0.83
O=C1NC(=O)/C(=C/c2ccc3c(c2)OC(F)(F)O3)S1 | 1.3 | 0.48 | 0.81 | 0.94 | 0.43 | 0.55 | 0.65 | 0.97 | 1.58 | 0.5
CCOC(=O)c1cnc2ccc(-c3cncc(NS(=O)(=O)c4ccccc4)c3)cn12 | 1.34 | 0.07 | 0.25 | 0.45 | 0.16 | 0.7 | 0.65 | 1.78 | 1.81 | 0.65
CO[C@@H](C(=O)N1Cc2[nH]nc(NC(=O)c3ccc(N4CCN(C)CC4)cc3)c2C1)c1ccccc1 | 6.97 | 0.95 | 0.25 | 4.21 | 0.41 | -0.04 | 3.61 | 4.16 | 2.5 | 1.51
N#Cc1cccc(-c2c[nH]c3ncnc(N4CCOCC4)c23)c1 | 3.36 | 0.44 | 0.26 | 3.14 | 0.37 | -0.1 | 2.96 | 5.02 | 1.08 | 0.06
COc1cc(N2CCC(N(C)C)CC2)ccc1Nc1ncc(Cl)c(Nc2ccccc2P(C)(C)=O)n1 | 2.58 | 0.23 | 0.53 | 10.9 | 2.49 | 0.35 | 5.58 | 4.67 | 3.65 | 0.61
CNC(=O)c1ccc(C)c(-n2c(C)cc(OCc3ccc(F)cc3F)c(Br)c2=O)c1 | 0.5 | 0.06 | 0.28 | 0.6 | 0.15 | 0.27 | 0.59 | 0.14 | 0.62 | 0.73
COc1ccc(-c2ccc3ncc4c(c3c2)n(-c2ccc(N3CCNCC3)c(C(F)(F)F)c2)c(=O)n4C)cn1 | 1.22 | 0.44 | 0.36 | -0.28 | 0.61 | 0.72 | 2.17 | 7.13 | 1.98 | 0.01
CS(=O)(=O)N1CCN(Cc2cc3nc(-c4cccc5[nH]ncc45)nc(N4CCOCC4)c3s2)CC1 [Pictilisib (GDC-0941)] | 0.86 | 0.25 | 0.28 | 0.14 | 0.17 | 0.22 | 1.56 | 1.73 | -0.11 | 0.72
CCN(CC)CCNC(=O)c1c(C)[nH]c(/C=C2\C(=O)Nc3ccc(-c4csc(-c5ccccc5)n4)cc32)c1C [Amcasertib (BBI503)] | 0 | 0.74 | 0.42 | 0.16 | 0.77 | 1.61 | 7.41 | 15 | 1.78 | 0.78
Cc1ccc(C(=O)Nc2ccc(CN3CCN(C)CC3)c(C(F)(F)F)c2)cc1C#Cc1cnc2[nH]ncc2c1 [GZD824 Dimesylate] | 10.6 |  | 0.96 | 3.54 | 1.61 | 1.08 | 6.3 | 1.99 | 1.28 | 2.67
Cc1ccccc1-n1c(Cn2nc(-c3cccc(O)c3)c3c(N)ncnc32)nc2cccc(C)c2c1=O | -2.16 | -0.05 | -0.24 | -0.5 |  | 0.05 | 0.27 | 0.34 |  | 
CO[C@H]1C[C@@H]2CC[C@@H](C)[C@@](O)(O2)C(=O)C(=O)N2CCCC[C@H]2C(=O)O[C@H]([C@H](C)C[C@@H]2CC[C@@H](OP(C)(C)=O)[C@H](OC)C2)CC(=O)[C@H](C)/C=C(\C)[C@@H](O)[C@@H](OC)C(=O)[C@H](C)C[C@H](C)/C=C/C=C/C=C/1C [Ridaforolimus (Deforolimus, MK-8669)] | 0.46 | -0.33 | 0.25 | 0.04 | 0.01 | -0.11 | -0.15 | 0.34 | 0.98 | 0.85
Cc1ccc(Nc2nccc(N(C)c3ccc4c(C)n(C)nc4c3)n2)cc1S(N)(=O)=O [Pazopanib] | 3.24 | 0.61 | 0.35 | 0.19 | 0.23 | 0.21 | 0.98 | 4.53 | 1.63 | 3.44
Cc1[nH]c(/C=C2\C(=O)Nc3ccc(S(=O)(=O)Cc4c(Cl)cccc4Cl)cc32)c(C)c1C(=O)N1CCC[C@@H]1CN1CCCC1 | 0 | 0.51 | 0.3 | 4.07 | 0.43 | 0.47 | 0 | 7.26 | 2.55 | 0.74
CC1=C(C(=O)Nc2ccc3[nH]ncc3c2)C(c2ccc(F)cc2)NC(=O)N1 (stereo unspecified) | 0.98 | 0.18 | 0.57 | 0.72 | 0.46 | 0.58 | 0.64 | 0.48 | 1.84 | 0.33
